Most compounds without a hit are left out; they make up all but 7.6% or so of the library.
RORgamma inh = inhibitors of mouse ROR gamma transcriptional activity; P51450; Drosophila S2 Gal4-RORgamma UAS-luciferase reporter, 20 h; Potency, µM (highest dose often 53.6 µM), without a hit: at the highest dose activity change, negative = inhibition, usual class: inhibitors; 310,000 compounds, 5.4% hits; AID 2551; note: potency is the fitted concentration of half-maximal effect; % is set by controls: 0 for no effect and ±100 for the full control effect; nearly all actives have a fitted effect of over 60% in size
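Drosophila Schneider cells stably carrying a metallothionein-driven Gal4 DBD–ROR gamma fusion and a UAS-Photinus luciferase reporter were exposed to compound for 1 hr, then induced with copper sulfate (700 uM final) for 20 hr at ambient temperature before luminescence reading.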
Giardia killer = kills Giardia lamblia; 340,000 compounds, 0.15% hits; Giardia lamblia trophozoite viability; activity change, % at 7.66 µM, hits read low; AID 540267; in the data active = activity change below about -80%; inconclusive = between about -30% and that limit;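 note: parasites exposed to compound for two days anaerobically before the ATP read; % is set by controls: 0 for no effect and ±100 for the full control effect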
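Giardia trophozoites, 100 cells per well, were exposed to compounds for 48 hrs at 37 deg C under anaerobic conditions; viability was then read as ATP content by bioluminescence after 15-30 min at room temperature.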
ELG1 DNA repair = ELG1-dependent DNA repair inhibition | HEK293T ELG1-luciferase reporter, luminescence, 16 h; DNA damage induced by 5-fluorouridine | Potency, µM (series often up to 46.1 µM), without a hit: at the highest dose activity change, negative = inhibition, most hits filed as inhibitors | 330,000 compounds, 2.3% hits; note: potency is the fitted concentration of half-maximal effect; % is set by controls: 0 for no effect and ±100 for the full control effect; nearly all actives have a fitted effect of over 55% in size
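Cells (2,000 per well) received 5-fluorouridine plus test compound or DMSO and were incubated 16 hr at 37 °C, 5% CO2. Luciferase activity was read by luminescence 30 min after ONE-Glo addition; signal suppression marked inhibition of damage-induced ELG1 function.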
BRCA1 expr act = BRCA1 expression activation; MCF7-BRCA1-FFLuc reporter, luminescence, 48 h; response scale: scaled: vehicle 0%, 10 µM genistein 100%; Potency, µM (series often up to 46.1 µM), for inactives: at the top dose activation, actives largely listed as activators; 380,000 compounds, 1.1% hits; note: potency is the fitted concentration of half-maximal effect; nearly all actives have a fitted effect of over 80% in size
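Reporter cells (MCF7, BRCA1 promoter-firefly luciferase) received library compounds across a concentration series for 48 h. End-point luminescence was measured and concentration-effect curves derived after normalization.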
VP16 counter = counter-screen for ROR gamma inhibitors: Gal4-VP16 reporter; Potency, µM (top dose mostly 53.6 µM), inactives show at the top dose activity, negative = inhibition, hits mostly inhibitors; Drosophila S2 Gal4-VP16 UAS-luciferase, luminescence, 20 h; 310,000 compounds, 3.5% hits;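 note: Gal4-VP16 expression switched on by copper sulfate through the metallothionein promoter; potency is the fitted concentration of half-maximal effect; % is set by controls: 0 for no effect and ±100 for the full control effect; nearly all actives have a fitted effect of over 50% in size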
p53 reactivation = restores transcriptional activity of mutant p53 | Potency, µM (highest dose often 92.2 µM), for inactives: top-dose activity change, positive = activation, usual class: activators | 320,000 compounds, 0.063% hits | AID 504706 | H1299 p53-A138V BP100-luciferase reporter, luminescence, 24 h; note: potency is the fitted concentration of half-maximal effect; % of control where 0% means no effect; nearly all actives have a fitted effect of over 45% in size
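H1299 (p53-null), stable ts p53-A138V + BP100-Luc; 1000 cells/well, Opti-MEM/10% FBS; cpd 4 pt, 1:5; 24 h, 37 deg C, 5% CO2; detection reagent 10 min RT; luminescence.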
ELG1 FLuc counter = luciferase inhibition in cell-free luciferin readout for ELG1 hits; shares compounds with ELG1 DNA repair; cell-free firefly luciferase luminescence counter-screen, ViewLux; Potency, µM (doses to about 46.1 µM), inactives show top-dose activity change, negative = inhibition, hits mostly inhibitors; 350 compounds, 3% hits; note: potency is the fitted concentration of half-maximal effect; % is set by controls: 0 for no effect and ±100 for the full control effect
ELG1 Luc conf = human ELG1 repair inhibition, luciferase-tagged ELG1 confirmation; shares compounds with ELG1 DNA repair; HEK293T ELG1-luciferase levels, luminescence; cells co-treated with 5-fluorouridine; Potency, µM (titrated, usually from 46.1 µM), for inactives: top-dose activity change, negative = inhibition, usual class: inhibitors; 670 compounds, 68% hits; note: potency is the fitted concentration of half-maximal effect; % is set by controls: 0 for no effect and ±100 for the full control effect; nearly all actives have a fitted effect of over 55% in size
ELG1-Luc MMS = confirmation of human ELG1 repair inhibitors, MMS stimulated; shares compounds with ELG1 DNA repair; HEK293T luciferase-tagged ELG1 level, MMS stimulated; Potency, µM (titrated, usually from 46.1 µM), for the others: at the top dose activity change, negative = inhibition, usual class: inhibitors; 670 compounds, 53% hits; note: potency is the fitted concentration of half-maximal effect; % is set by controls: 0 for no effect and ±100 for the full control effect; nearly all actives have a fitted effect of over 60% in size
ELG1 5-FU = confirmation of ELG1 repair inhibitors: viability with 5FU. cell viability with 5-FU, ELG1-dependent repair. Potency, µM (series often up to 46.1 µM), inactives show top-dose activity change, negative = viability loss, most hits filed as cytotoxic. 670 tested, under 10 active. shares compounds with ELG1 DNA repair;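 note: ELG1-luc HEK293T cells cotreated with 5-fluorouridine at 10 µM final; potency is the fitted concentration of half-maximal effect; viability measured 16 h after compound addition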
ELG1 MMS cell = confirmation of ELG1 repair inhibitors: viability with MMS; Cell viability with MMS, ELG1-dependent DNA repair; shares compounds with ELG1 DNA repair; 670 compounds, 33% hits; Potency, µM (series often up to 46.1 µM), without a hit: at the highest dose activity change, negative = viability loss, most hits filed as cytotoxic;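 note: ELG1-luc HEK293T cells co-treated with 10 µM MMS; potency is the fitted concentration of half-maximal effect; viability read 16 h after compound addition; % is set by controls: 0 for no effect and ±100 for the full control effect; nearly all actives have a fitted effect of over 60% in size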
ELG1 unstim viab = counter-screen for ELG1 repair inhibitors: unstimulated cell viability; shares compounds with ELG1 DNA repair; cell viability counter-screen, unstimulated, luminescence; Potency, µM (top dose mostly 45.9 µM), for inactives: top-dose activity change, negative = loss of viability, usual class: cytotoxic; 900 compounds, 8% hits;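 note: potency is the fitted concentration of half-maximal effect; compound exposure lasted 16 hours before reading; % is set by controls: 0 for no effect and ±100 for the full control effect; nearly all actives have a fitted effect of over 55% in size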
FLuc enzyme = counter-screen for ELG1 repair inhibitors: firefly luciferase inhibition | 350 compounds, 10% hits | AID 624253 | purified firefly luciferase, luminescence counter-screen | shares compounds with ELG1 DNA repair | Potency, µM (titrated, usually from 57.5 µM), for inactives: top-dose activity, negative = inhibition, most hits filed as inhibitors; note: potency is the fitted concentration of half-maximal effect; % is set by controls: 0 for no effect and ±100 for the full control effect
An asterisk follows results filed as active; ? = inconclusive; · = no result shown; [ ] = another dose, or the depositor's remark. Unless noted, calls come from the whole dose curve; as a rule, active = well fitted curve in the direction sought with a large enough effect; inconclusive = small, poorly fitted or top-dose-only effect, or another doubt; inactive = no such curve, though single readings can be large; an effect the other way counts as inactive or inconclusive.

SMILES	RORgamma inh	Giardia killer	ELG1 DNA repair	BRCA1 expr act	VP16 counter	p53 reactivation	ELG1 FLuc counter	ELG1 Luc conf	ELG1-Luc MMS	ELG1 5-FU	ELG1 MMS cell	ELG1 unstim viab	FLuc enzyme
CCC(C)C(NC(=O)CCCNC(=O)CCC(=O)OC1O[C@H]2OC3(C)CC[C@H]4[C@H](C)CCC(C1C)C24OO3)C(=O)O (stereo partly specified)	-5%	·	0.58µM*	·	2%	14%	-12%	?	?	-6%	-4%	?	-3%
COc1cc2c(cc1O)C(Cc1ccc(O)cc1)NCC2 (stereo unspecified)	?	-22	-1%	-7%	?	6%	·	·	·	·	·	·	·
CN[C@@H]1C[C@@]2(C)O[C@@H]([C@@H]1OC)n1c3ccccc3c3c4c(c5c6ccccc6n2c5c31)C(=O)NC4	·	·	·	·	·	·	0.71µM*	0.5µM*	0.32µM*	11µM*	1µM*	5µM*	1%
COc1ccccc1OP(=O)(Nc1cccnc1)Oc1ccccc1OC	?	10	2.3µM*	-35%	-5%	-5%	·	11µM*	7.9µM*	8%	-16%	?	·
C=C1C(=O)O[C@@H]2C[C@@H](C)[C@@H]3C=CC(=O)[C@@]3(C)[C@@H](O)[C@H]12	3.2µM*	-3	4.1µM*	-39%	3.2µM*	-15%	?	?	0.0045µM*	?	0.0056µM*	2.8µM*	7.3µM*
C=CCN1CC[C@]23CCCCC2[C@H]1Cc1ccc(O)cc13 (stereo partly specified)	7%[10 µM]	·	·	·	-4%	·	·	·	·	·	·	·	·
NC(=S)c1cn(C2OC(CO)C(O)C2O)c2ncnc(N)c12 (stereo unspecified)	7.1µM*	-18	0.41µM*	-87%	2.5µM*	-2%	?	0.16µM*	0.32µM*	-3%	2µM*	?	0%
C[C@]12CCC3C(CC[C@H]4C[C@H](O)CC[C@]34C)C1C[C@H](O)[C@H]2O (stereo partly specified)	·	?	·	-3%	·	·	·	·	·	·	·	·	·
CSc1ccc(C(=O)C2CCCN(Cc3cnc(SC)nc3)C2)cc1 (stereo unspecified)	40%	16	-19%	-10%	-3%	2%	·	·	·	·	·	·	·
